The values below come from PubChem BioAssay.

This assay addresses Calmodulin-1 (Homo sapiens) (UniProt P0DP23). Description: CALM1 binders on microarrays, EGTA buffer, profiling panel, biochemical, small-molecule microarray, Cy5-labelled CALM1 (AID 1111).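 Also: labelled calmodulin applied in Tris saline Tween buffer holding calcium plus EGTA and DTT.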 The conditions noted are these: Cy5-CALM1 binding fluorescence, higher = more signal.
The compound `C=CCOC(=O)[C@H]1[C@@H]2C(=O)O[C@@H](c3ccccc3)[C@@H](c3ccccc3)N2[C@@H](c2ccc(OCCOC(=O)[C@@H]3C[C@@H]4C(=O)N5CCC[C@H]5C(=O)N4[C@@H]3c3ccc(O)cc3)cc2)[C@]12C(=O)Nc1ccc(I)cc12` came in with a composite z-score of 0.793.
`CCCC[C@@H]1C[C@H]1[C@@H](NC(=O)c1ccccc1)c1ccc(C(F)(F)F)cc1` came in with a composite z-score of -0.17.
Regarding `C=C(C)c1cc2c(c(CCCCCC)n1)[Si](C(C)C)(C(C)C)OC2`, the composite z-score is -0.689.
The figure for `COC(=O)[C@@]1(Cc2ccc(OC)cc2)[C@@H]2C(=CC(=O)[C@H]2CC(=O)C(=O)N(C)C)CN1C(=O)c1ccccc1` is 2.21; for `COC(=O)c1cn(C[C@@H](Cc2ccccc2)NC(=O)N[C@H](CO)CCc2oc(C(C)=O)c(C(=O)OC)c2C(=O)OC)nn1` it is -0.335.
The value for `COCCOC(=O)N1C(=O)[C@@]2(c3cc(C#CC4(O)CCCCCC4)ccc31)[C@H](c1ccc(O)cc1)N1[C@H](c3ccccc3)[C@H](c3ccccc3)OC(=O)[C@H]1[C@@H]2C(=O)NC[C@H](O)c1ccccc1` was 0.896.
The figure for `C=C(C)C1CCC(C(O)C2C=CC3C(=O)N(C)C(=O)C3N2N2CCCCC2)CC1` (stereo unspecified) is 0.949.
The compound `CC(C)(C)N1CC=CC23O[C@@H]4C=CCOC(=O)[C@@H]4[C@H]2C(=O)N(CCCCCCO)[C@@H]3C1=O` (stereo partly specified) gave a composite z-score of -0.243.
The figure for `COc1ccc(-c2cc3c(c(CCc4ccccc4)n2)[Si](C(C)C)(C(C)C)OC3)cn1` is -0.113; for `C=CCOC(=O)[C@H]1[C@@H]2C(=O)O[C@@H](c3ccccc3)[C@@H](c3ccccc3)N2[C@@H](c2ccc(OCCOC(=O)[C@@H]3C[C@@H]4C(=O)N[C@@H](CCCCNC(C)=O)C(=O)N4[C@@H]3c3ccc(O)cc3)cc2)[C@]12C(=O)Nc1ccc(I)cc12` it is 0.48.
The value for `COc1ccc(CCNC(=O)[C@@]2(Sc3ccc(C)cc3)CC(=O)N(C3Cc4ccccc4C3)[C@@H]2c2ccc(CO)cc2)cc1` was 1.07.
Consider `COCCCNC(=O)[C@@]1(Sc2ccc(C)cc2)CC(=O)N(C2CCCCC2)[C@@H]1c1ccc(CO)cc1`, for which the composite z-score is -0.206.
In turn, `COCCCNC(=O)[C@]1(CCS(=O)(=O)c2ccccc2)N=C(c2ccc(OCCCO)cc2)O[C@@H]1c1ccccc1N=[N+]=[N-]` displayed a composite z-score of 2.09.
The compound `CN(C)CCCNC(=O)[C@@H]1c2ccccc2C(=O)N(Cc2ccccc2Cl)[C@H]1c1ccc(CO)cc1` yielded a composite z-score of -0.139.
The value for `CO[C@H]1O[C@H](CO)[C@@H](OC(=O)Nc2ccccc2-c2ccccc2)[C@H](OC(=O)Nc2ccc3c(c2)OCO3)[C@H]1OC(=O)Nc1ccc2c(c1)OCO2` was 0.58.
The value for `CCCCCCCCCCC(O)C1C=CC2C(=O)N(C)C(=O)C2N1NC(=O)OC(C)(C)C` (stereo unspecified) was 1.41.
